This is a sample that favours compounds with a hit; in the whole collection about 1.9% have one here.
S1P3 antag – S1P3 receptor antagonists, primary screen, cell-based; actives 0.27% (n = 170,000); CHO S1P3 NFAT-BLA reporter, FRET fluorescence, antagonist mode; inhibition, % at 4.98 µM; Sphingosine 1-phosphate receptor 3 (Homo sapiens), Q99500;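 active = inhibition above the plate cutoff, the mean inhibition of test wells on that plate plus 3 SD, cut at about 28% in these data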;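 note: cells challenged with S1P at its EC80 of 0.8 µM; blue over green emission ratio from cleaved BLA substrate after 4 h stimulation; 0% = S1P-stimulated wells and 100% = unstimulated DMSO-only wells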
Target sequence (Q99500 whole entry, looked up): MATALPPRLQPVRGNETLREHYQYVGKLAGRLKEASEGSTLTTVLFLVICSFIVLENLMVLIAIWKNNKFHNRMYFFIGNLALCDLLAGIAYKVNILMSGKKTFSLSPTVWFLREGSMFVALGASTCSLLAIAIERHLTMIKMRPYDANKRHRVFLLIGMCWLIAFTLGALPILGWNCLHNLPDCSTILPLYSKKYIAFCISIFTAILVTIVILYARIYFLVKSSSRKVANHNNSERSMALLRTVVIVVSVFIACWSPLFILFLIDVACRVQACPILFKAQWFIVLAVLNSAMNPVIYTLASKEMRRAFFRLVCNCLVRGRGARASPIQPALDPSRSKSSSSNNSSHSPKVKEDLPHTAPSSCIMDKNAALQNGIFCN
PGE2 EP2 inh – human EP2 receptor antagonists, primary screen, TR-FRET cAMP, C6 glioma cells; C6 glioma cells expressing human EP2; cells stimulated with saturating PGE2; inhibition, % at 25 µM; actives 0.52% (n = 260,000); AID 1422, 2008;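 active = percent inhibition above 40 after rounding to a whole number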;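 note: rat C6 glioma host cells with rolipram phosphodiesterase inhibitor present; the protocol text gives 20 µM as final concentration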
S1P4 ag – S1P4 receptor agonists, primary screen, cell-based | Sphingosine 1-phosphate receptor 4 (Homo sapiens), O95977 | S1P4-expressing cell line, agonist reporter assay | activation, % at 4.98 µM | actives 0.35% (n = 220,000) | AID 1509, 2009; in the data active = activation above about 11%;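 note: 0% = DMSO vehicle and 100% = reference agonist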
EP2 modulator – EP2 receptor modulators, cAMP readout, primary screen, cell-based, HTRF cAMP, PGE2 stimulation; Prostaglandin E2 receptor EP2 subtype (Homo sapiens), P43116; EP2-expressing cells, cAMP HTRF FRET, PGE2 co-stimulation; induction, % at 25 µM; actives 0.83% (n = 260,000);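 active = compounds whose cAMP rise, as percent of the full-agonist control response, exceeds 60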;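 note: rat C6 glioma line stably carrying human EP2 under a CMV promoter; the protocol text gives 20 µM as final concentration; 100% = response of wells given 1 µM PGE2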
S1P4 antagonist – S1P4 receptor antagonists, primary screen, cell-based. actives 0.26% (n = 220,000). S1P4-expressing cells, antagonist mode, reporter read-out. inhibition, % at 4.98 µM; in the data active = inhibition above about 29%;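 note: 0% = wells stimulated with agonist and 100% = vehicle wells without agonist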
Pf gametocyte – late stage P. falciparum gametocyte viability inhibitors, primary screen, ATP luminescence, HTS; P. falciparum stage V gametocytes, 24 h; inhibition, % at 10.9 µM; actives 0.065% (n = 150,000);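 active = inhibition above the mean plus 3 SD of compounds within the control limits, set per campaign, cut at about 38% in these data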;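 note: 0% = DMSO wells and 100% = medium only without gametocytes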
* marks the source's active call; other numbers are inactive results; . = not tested or not shown; ! = not confirmed by another sample.

SMILES	S1P3 antag	PGE2 EP2 inh	S1P4 ag	EP2 modulator	S1P4 antagonist	Pf gametocyte
O=C(Nc1ccc(NC(=O)C2CC2)nc1)c1ccccn1	.	40.9*	0.3	-1.2	-4.9	.
CC(C)Sc1nc2c(c(=O)n(C)c(=O)n2C)n1Cc1ccccc1Cl	.	4.0	.	61.7*	.	.
Cc1oc(C(=O)N2CCCCC2c2nc3ccccc3[nH]2)cc1CN1CCOCC1 (stereo not drawn)	.	.	.	-34.8	.	.
Cc1ccc2[nH]c(-c3ccccc3)cc(=O)c2c1	60.5*	13.0	2.0	-3.6	25.1	.
O=C(NC1CC1)c1cc2c(s1)-c1ccccc1OC2	1.5	13.4	-1.7	2.8	24.5	.
COc1ccc(CC(=O)N2CCC[C@H]2Cn2nc(-c3ccc(F)cc3)ccc2=O)cc1	.	.	.	-33.2	.	.
CCOC(=O)c1cc2c(=O)n3ccccc3nc2n(Cc2ccc(C)cc2)c1=N	.	1.7	.	14.6	.	.
Cc1cc(NCCN2CCOCC2)nc(-c2ccccc2)n1	.	7.6	.	-20.2	.	.
CCOC(=O)C1=C(C)NC(=O)N[C@@H]1c1coc2cc(C)cc(C)c2c1=O	.	52.6*	.	8.3	.	.
CCOc1ccc(C2C(C(=O)c3ccco3)=C(O)C(=O)N2CCCn2ccnc2)cc1 (stereo not drawn)	-3.3	5.2	0.1	14.4	-5.6	.
Cn1c(=O)n(Cc2ccccc2Cl)c2ccccc21	-6.5	10.4	2.4	60.6*	-5.9	-1.1
CCOC(=O)/C=C(\C)Sc1cc(O)c2ccccc2c1O	0.0	69.3*	2.3	-51.8	-3.9	.
N#Cc1c(NC(=O)COc2ccccc2)sc2c1CCC2	.	14.4	.	-30.4	.	.
CN(C)c1nc(SCc2ccc(Cl)cc2)nc2c1CCCC2	.	2.9	1.7	61.6*	-7.5	.
CCC(C)(C)NC(=O)C(c1ccncc1)N(C(=O)Cn1nnc2ccccc21)c1cccc(F)c1 (stereo not drawn)	.	6.0	.	11.9	.	.
O=C(CSc1nnc(-c2ccc(F)cc2)o1)NC1CCCCC1	-11.0	5.4	0.2	-21.4	5.6	43.1*
CCc1ccc2[nH]c(=O)c(CN(CC3CCCO3)C(=S)NC3CCCCC3)cc2c1 (stereo not drawn)	.	9.7	.	81.5*	.	.
CNC(=S)N(Cc1ccco1)Cc1cc2ccc(C)cc2[nH]c1=O	.	10.5	.	-23.0	.	.
CCOc1ncccc1C(=O)Nc1nc(C(C)(C)C)cs1	-18.9	0.3	0.9	63.5*	4.5	27.5
C/C(N[O-])=C(\C)[N+]([O-])=[Co].CC(=N\[O-])/C(C)=N/[O-].C[CH-][C@@H](C)O.c1ccncc1	.	41.7*	.	20.6	.	.
CC1CN(S(=O)(=O)c2ccc(C(=O)Nc3nnc(-c4ccc5c(c4)CCCC5)o3)cc2)CC(C)O1 (stereo not drawn)	84.3*	9.9	-0.9	-12.7	-17.3	.
CC(=O)[C@H]1CC[C@@H]2[C@]1(C)CC=C1[C@@]23C=C[C@@]2(C[C@H](O)CC[C@@]12C)[C@H](C(=O)O)[C@@H]3C(=O)O	.	40.8*	.	33.8	.	.
CCOC(=O)c1c(NC(=S)Nc2ccccc2)sc2c1CCCCC2	.	52.4*	0.6	19.0	-6.7	.
CCOc1cc(C2CC(=O)Nc3cc(C)c(C)cc32)ccc1O (stereo not drawn)	-13.8	6.2	0.9	63.6*	-0.9	0.4
Cc1ccc(S(=O)(=O)N[C@H](C(=O)Oc2ccc3c(C(F)(F)F)cc(=O)oc3c2)c2ccccc2)cc1	.	16.8	0.5	-3.3	41.3*	.
CC(=O)N1CCc2cc(-c3csc(NC(=O)c4cccc(C)c4)n3)ccc21	.	10.9	.	-40.9	.	.
COc1ccccc1-c1nc(C(N)=O)c2[nH]c(=O)n(C3CCCCC3)c2n1	.	.	.	12.2	.	.
Cc1cc2c(cc3c(=O)n(CC(=O)N(Cc4cccnc4)C4CC4)nc(C)n32)o1	.	7.8	.	6.8	.	.

Source: PubChem
